From PubChem BioAssay
CYP2C19 inhib – blockers of cytochrome P450 2C19 activity – biochemical, luminescence, ADME assay, primary screen | P33261 | CYP2C19 Supersomes, luciferin-H EGE luminescence, 30 min | inhibition, % at 5 µM | 96,000 compounds, 21% hits | AID 778, 2007;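 active means CYP2C19 inhibition above a set limit at 5 µM in the primary screen, cut at about 50% in these data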
CYP2C9 act – human CYP2C9 activators, primary screen, biochemical, luminescence; recombinant CYP2C9, luciferin-H conversion; stronger effect = higher value; factor 1 = untreated enzyme, 0 = blocked; activation factor at 5 µM; 96,000 compounds, 1.4% hits; AID 1024, 2008;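 active means activation factor of 2 or more for CYP2C9 at a 5 µM dose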
Target sequence (P11712 whole entry, looked up): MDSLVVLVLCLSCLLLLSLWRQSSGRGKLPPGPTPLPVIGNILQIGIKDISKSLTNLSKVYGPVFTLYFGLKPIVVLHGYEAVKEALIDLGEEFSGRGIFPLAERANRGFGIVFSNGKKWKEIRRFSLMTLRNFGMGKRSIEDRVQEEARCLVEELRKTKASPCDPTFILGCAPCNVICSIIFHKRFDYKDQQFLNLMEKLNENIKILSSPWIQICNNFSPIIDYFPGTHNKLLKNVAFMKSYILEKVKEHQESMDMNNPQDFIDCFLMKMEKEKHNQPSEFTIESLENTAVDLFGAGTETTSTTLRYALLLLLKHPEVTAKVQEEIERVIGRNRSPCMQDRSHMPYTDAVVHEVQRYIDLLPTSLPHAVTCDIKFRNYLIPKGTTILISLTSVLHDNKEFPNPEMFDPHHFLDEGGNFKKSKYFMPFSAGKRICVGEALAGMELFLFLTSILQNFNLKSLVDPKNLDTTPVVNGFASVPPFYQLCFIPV
CYP2C9 inh – blockers of cytochrome P450 2C9 activity – biochemical, luminescence, ADME assay, primary screen | 96,000 compounds, 20% hits | P11712 | inhibition, % at 5 µM | AID 777, 2007 | CYP2C9 Supersomes, luciferin-H conversion;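 active means blocking of liver enzyme CYP2C9 beyond about 50% at 5 µM, limit read from the data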
PostGolgi yeast – phenotypic screen on post-Golgi transport, primary screen. inhibition, % at 10 µM. post-Golgi transport phenotypic cell assay. 98,000 compounds, 0.9% hits. AID 739, 2007;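 further: yeast cells grown in 1536-well plates; yeast grown about 18 h at 30C before absorbance read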
PostGolgi ctrl – growth inhibition of yeast control strain, primary screen, counter-screen for post-Golgi transport modulator project | efflux-deficient yeast background strain, growth absorbance A615, 16 h | inhibition, % at 10 µM | 98,000 compounds, 5% hits | AID 738, 2007
CYP2C19 act – human CYP2C19 activators, primary screen, biochemical, luminescence. recombinant CYP2C19, luciferin-H EGE luminescence; stronger effect = higher value; 0 = fully inhibited enzyme, 1 = untreated enzyme. activation factor at 5 µM. 96,000 tested, under 10 active. AID 1025, 2008;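 active means activation factor of at least 2 at 5 µM in the primary screen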
Each line names hits and unclear results; the compound was inactive in the other large screens. A selection: hits, their analogues and other compounds. The true share with any hit is near 32%. Unless noted, no stated cut-off is given here; in the data, active means inhibition above about 30%; inactive means the rest.

C=CCN1C(=O)/C(=C2/Sc3ccccc3N2CCCS(=O)(=O)O)SC1=S	CYP2C9 inh 60
Cc1c(C(=O)OC2CCCC2C)[nH]c2c1C(=O)CCC2 (centres undefined)	CYP2C9 inh 53.8
COc1ccccc1CN(Cc1nc2ccccc2c(=O)[nH]1)C(=O)Nc1ccccc1C	CYP2C19 inhib 89, CYP2C9 inh 73
O=C(Nc1ccc(Cl)cc1)NC1CCCC1Cc1ccco1 (centres undefined)	CYP2C9 inh 65
c1ccc(Cc2nnc3sc(-c4ccncc4)nn23)cc1	CYP2C19 inhib 96, CYP2C9 inh 52
COC(=O)c1ccccc1NC(=O)c1ccc(COc2cc(C)cc(C)c2)o1	PostGolgi ctrl 31
CCn1c(SCC(=O)NCc2ccc(F)cc2)nc2c(c1=O)SC(C)C2 (centres undefined)	CYP2C9 inh 63
Cc1ccc2c(c1C)NC(C)CC2C (centres undefined)	none
CCNC(=S)NNC(=O)c1cc(CC(C)C)nc2ccccc12	CYP2C9 inh 64
O=C(Cn1nc(-c2ccccc2F)ccc1=O)NCc1ccc2c(c1)OCO2	CYP2C19 inhib 72, CYP2C9 inh 56
CCn1c(SCC(=O)NCc2ccccc2)nc2c(c1=O)SC(C)C2 (centres undefined)	CYP2C9 inh 61
COCCn1c(SCC(=O)Nc2ccc3c(c2)OCCO3)nc2c(c1=O)SC(C)C2 (centres undefined)	none (no result: CYP2C19 inhib, CYP2C9 act, CYP2C9 inh, CYP2C19 act)
O=C(CN(c1ccc(Cl)c(C(F)(F)F)c1)S(=O)(=O)c1ccccc1)N1CCOCC1	none
O=C(NCCCn1ccnc1)Nc1cccc(Cl)c1	CYP2C19 inhib 96, CYP2C9 inh 100, PostGolgi ctrl 36
O=C(C1CCCO1)N(c1cccc(Cl)c1)C1C=CS(=O)(=O)C1 (centres undefined)	none
OC(Cn1cncn1)(c1ccccc1)c1ccccc1	CYP2C19 inhib 51, CYP2C9 inh 76, PostGolgi yeast 103, PostGolgi ctrl 91
CC(C)[C@H](NC(=O)c1cccc(S(=O)(=O)N2CCCC2)c1)c1nc2ccccc2[nH]1	none
O=C(CN1C(=O)CSC1=O)Nc1ccc(F)c(F)c1F	none
CC(C)NC(=S)Nc1ccc(Oc2ccccc2)cc1	CYP2C19 inhib 72
CCN(CCNC(=O)Nc1ccc(Cl)cc1)c1ccccc1	CYP2C19 inhib 58.6
O=C(Nc1cccc(-c2cn3ccsc3n2)c1)c1ccccc1	CYP2C19 inhib 59, CYP2C9 inh 85
Cc1cc(C)n(-c2nncn2/N=C/c2ccccc2F)n1	none
COc1ccc2nc(SCC(=O)Nc3cc(C)on3)[nH]c2c1	PostGolgi yeast 37
C=CCSc1nnc(-c2cc3c(-c4ccccc4)nn(C)c3s2)n1C	CYP2C19 inhib 55
c1ccc(N2CCN(CCc3nnc4n3CCCCC4)CC2)cc1	none
CCn1c(SCC(=O)Nc2sc3c(c2C#N)CCCC3)nnc1-c1ccco1	CYP2C9 inh 55.1
Cc1ccc(S(=O)(=O)N2CCN(S(=O)(=O)N3CCCCC3)CC2)c(C)c1	none
CC(O)C(NS(=O)(=O)c1ccc(Cl)cc1)C(=O)OCc1nnc(-c2ccccc2)o1 (centres undefined)	none
CCCCCCNC(=O)Cc1nc2nc(C)cc(C)n2n1	none
CN1C(=O)CC(N2CCN(CC(=O)N3CCCC3)CC2)C1=O (centres undefined)	none
CSc1ccc(/C=C/C(=O)c2ccc(NC(=O)C(C)C)cc2)cc1	none
CS(=O)(=O)N1CCN(c2ccccc2NC(=O)c2cccnc2)CC1	none
CCOC(=O)c1sc(NC(=O)CSc2ncn(-c3ccccc3)n2)nc1C	none
Oc1oc(-c2ccccc2)nc1C=Nc1ccccc1	none
Cc1ccc(S(=O)(=O)NNC(=O)C2Cc3c(ccc4ccccc34)O2)cc1 (centres undefined)	CYP2C9 inh 56
O=C(CCC1CCCC1)Nc1ccc(Br)cn1	none
c1ccc2c(c1)[nH]c1c(N3CCC4(CC3)OCCO4)ncnc12	CYP2C19 inhib 67.9
O=C(CN1C(=O)C2CCCN2c2ncc(Cl)cc21)NCc1ccc2c(c1)OCO2 (centres undefined)	none
Cc1ccc(S(=O)(=O)CC2CSc3nnc(C)c(=O)n32)cc1 (centres undefined)	none
O=C(Nc1cccc(S(=O)(=O)c2cccc(NC(=O)C3CC3)c2)c1)C1CC1	CYP2C19 inhib 99.2, CYP2C9 inh 59.6
Cc1ccc2c(c1)[nH]c1c(N3CCN(Cc4ccccc4)CC3)ncnc12	CYP2C9 inh 64.9
C=CCNc1nc(-c2ccc(OC)cc2OC)cs1	CYP2C19 inhib 57.3
CCCn1c(N2CCC(Cc3ccccc3)CC2)nc2c1c(=O)[nH]c(=O)n2C	CYP2C19 inhib 83.2, CYP2C9 inh 56.6, PostGolgi ctrl 51.8
Clc1ccc(-c2noc(COc3ccccc3)n2)cc1	none (no result: PostGolgi yeast, PostGolgi ctrl)
CC(C)CCn1nc(C(=O)OC(C)C(=O)NC(N)=O)c2ccccc2c1=O (centres undefined)	CYP2C9 inh 67.1
CCn1nnc2sc3c(c2c1=O)CCC(C)C3 (centres undefined)	none
CCc1c(O)nc(SCC(=O)Nc2ccc(C)cc2)n(C2CCCCC2)c1=O	none
O=C(CSc1nc(O)c(Cc2ccccc2)c(=O)[nH]1)Nc1ccccc1	none
CCOC(=O)c1cnc(SCc2ccc(C(C)(C)C)cc2)nc1N	CYP2C9 inh 70
O=C(NCCc1ccccc1)C1CCN(S(=O)(=O)N2CCC3(CC2)OCCO3)CC1	none
O=C(NC1CC1)C1CC(=O)N(C2CCCCC2)C1 (centres undefined)	none
Cc1ccccc1-c1nc(Cc2ccccc2)no1	none
CCCCCc1c(C)nc(N2CCOCC2)[nH]c1=O	none
CCOc1ccc(-n2c(COc3ccccc3)nnc2SCC(N)=O)cc1	CYP2C19 inhib 75.6
Cc1cc(Cl)c(S(=O)(=O)Nc2ccc3c(c2)OCO3)cc1OCC(=O)NC1CCCCC1	CYP2C19 inhib 79, CYP2C9 inh 62
O=C(CCc1c[nH]c2ccccc12)NCC1CCCO1 (centres undefined)	CYP2C19 inhib 89, CYP2C9 act 3.1
O=C(CSc1c[nH]c2ccccc12)NCc1ccc2c(c1)OCO2	CYP2C19 inhib 100.4, CYP2C9 inh 95.5
O=C(Nc1nnc(CCN2CCOCC2)s1)C1CCCCC1	none
Cc1cc(NC(=O)CN2CCCC2c2nc3ccccc3s2)no1 (centres undefined)	none
Cc1cc(C(=O)CSc2nnc(-c3ccco3)o2)c(C)n1CC1COc2ccccc2O1 (centres undefined)	CYP2C19 inhib 100, CYP2C9 inh 78
